Here are results for one compound from PubChem BioAssay AID540345 (The Scripps Research Institute Molecular Screening Center, 2011).

In the assay the test system is Rolipram. The assay is described as follows: off-target binding and CYP inhibition panel, profiling panel, selectivity assay for GPR7 antagonist project, biochemical, Ricerca HitProfilingScreen, CYP450, set 2 (AID 540345). The following applies: Ricerca radioligand binding/CYP panel, at 10 µM, stronger effect = higher value.

Molecules are shown by their SMILES. A number with no mark means an inactive call. No rule for the calls is given here.

A word on the inhibition: it is the drop in the measured response relative to a control, in per cent. Turning to `COc1ccc(Oc2c(Cl)cnn(C3c4ccccc4-c4ccccc43)c2=O)cc1`, the inhibition is 5%.
